Measurements reported in PubChem BioAssay AID2284385 (EPA ToxCast).
“And” between values parts separate entries of the source, which are not always exact repeats. Equal values may be shown once. The source made the active and inactive calls. The calls were made as follows: active = hit-call score of the fitted dose curve at least 0.9, where 1 is the maximum; inactive = score below 0.9.

Biological target: human Peroxisome proliferator-activated Receptor alpha (PPARa), PPARA (gene 5465) (UniProt Q07869)
Sequence (Q07869 whole entry, looked up): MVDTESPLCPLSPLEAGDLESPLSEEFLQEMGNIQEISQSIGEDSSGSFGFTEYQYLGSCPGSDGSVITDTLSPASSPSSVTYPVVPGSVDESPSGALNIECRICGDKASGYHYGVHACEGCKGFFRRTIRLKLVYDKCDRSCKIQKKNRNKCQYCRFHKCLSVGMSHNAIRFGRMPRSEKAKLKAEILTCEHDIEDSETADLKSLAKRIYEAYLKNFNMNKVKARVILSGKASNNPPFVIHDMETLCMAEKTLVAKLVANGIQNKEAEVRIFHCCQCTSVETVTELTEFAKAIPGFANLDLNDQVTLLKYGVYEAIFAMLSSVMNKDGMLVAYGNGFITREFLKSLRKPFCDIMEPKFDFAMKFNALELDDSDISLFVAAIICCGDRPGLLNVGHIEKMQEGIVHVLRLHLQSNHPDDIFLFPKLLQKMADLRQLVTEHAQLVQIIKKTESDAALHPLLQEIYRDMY
Experiment: ERF_TW_NR_COA_hPPARA: Eurofins (ERF) Nuclear Receptor (NR) Functional Coactivator Assay for human Peroxisome proliferator-activated Receptor alpha (PPARa) Agonism & Antagonism, conducted at Taiwan lab site
Description: ERF_TW_NR_COA_hPPARA is a biochemical, single-readout assay that uses extracted gene-proteins in a cell-free assay. Measurements were taken 3 hours after chemical dosing in a 96-well plate. See PPARalpha Human NHR Functional Agonist Coactivator Assay, Panlabs.ERF_TW_NR_COA_hPPARA is an assay component calculated from the ERF_TW_NR_COA_hPPARA assay. It is designed to measure FRET using a type of binding reporter as detected by fluorescence intensity of GW7647 with fluorimetry technology.Data from the assay component ERF_TW_NR_COA_hPPARA was analyzed at the assay endpoint, ERF_TW_NR_COA_hPPARA, in the positive analysis fitting direction relative to DMSO as the negative control and baseline of activity. Using a type of binding reporter, gain-of-signal activity can be used to understand changes in binding as they relate to gene PPARA. To generalize the intended target to other relatable targets, this assay endpoint is annotated to the nuclear receptor intended target family, where the subfamily is non-steroidal.
Human recombinant peroxisome proliferators-activated receptor alpha (PPARA, PPARa, PPAR-alpha) hPPAR, NR1C1) receptors expressed in insect are used. Test compound and/or vehicle is incubated with the 2.5 nM receptors and binding buffer in modified kit buffer pH 7.4 for 3 hours at RT. Determination of the amount of complex formed is read microplate reader (excitation:337 nm, emission: 520/490 nm). Test compound-induced increase fluorescence by 50 percent or more (>/=50%) relative to the 1 uM GW7647 response indicates possible PPARa receptor agonist activity. Test compound-induced inhibition of 20 nM GW7647-induced fluorescence response by 50 percent or more (>/=50%) indicates receptor antagonist activity.

| Structure (SMILES) | AC50 | outcome |
| --- | --- | --- |
| O=C(O)C(F)(F)C(F)(F)C(F)(F)C(F)(F)C(F)(F)C(F)(F)C(F)(F)F | 11.5 µM (active) and 17.1 µM (active) | – |
| O=C(O)C(F)(F)C(F)(F)C(F)(F)C(F)(F)C(F)(F)C(F)(F)F | 50 µM (active) | – |
| O=C(O)C(F)(F)OC(F)(F)C(F)(F)OC(F)(F)F | 19.3 µM (active) | – |
| O=S(=O)(O)C(F)(F)C(F)(F)C(F)(F)C(F)(F)C(F)(F)C(F)(F)C(F)(F)C(F)(F)F | – | inactive |
| O=S(=O)(O)C(F)(F)C(F)(F)C(F)(F)C(F)(F)C(F)(F)C(F)(F)F | – | inactive |
